# Assay results published in the supplement of paper PMC11417369.
# ± gives the standard deviation of the averaged measurements. The full ranking holds about 25,000 sequences; the median of “ln(normalized median fluorescence intensity)” is about 8.9, and the highest 2% start at about 10. The list comes from a sample in which the highest values are over-represented; it also holds similar and randomly drawn sequences.
# System: PfAP2-LT AP2 domain (GST-tagged)
# Test: gcPBM binding intensity (ln(normalized median fluorescence intensity)); higher = stronger DNA binding
# Summary of the method: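 Alexa488 anti-GST antibody, scanned at 488 nm, detected GST-tagged P. falciparum DNA-binding domains that had been expressed in E. coli and incubated for 1 h on an Agilent 4 × 180k array. The array carried primer-extended double-stranded 36-bp intergenic genomic probes and negative controls. Binding intensity is the highest Masliner-normalised natural-log median intensity across replicate spots of either orientation of each probe.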
row,Sequence,gcPBM binding intensity (ln)
1,TATTAATACGGACACACACACACACTAGATAAAATA [CACACA_site4295],10.1 ± 0.11
2,CCTCCCATTTTTACACGTACACATTTAAAATAGACT [XGTACX_site5640],8.95 ± 0.21
3,TTAATATTTTGATGTGTACACATTAAAATAGTTTTA [CACACA_site5712],8.46 ± 0.48
4,TAAATAAATTTATACACACACACACGGATATAAATA [CACACA_site6532],9.82 ± 0.071
5,ATTTTTTTTATTCAATGTACTTTTTTTTATATATAT [XGTACX_site4978],8.8 ± 0.45
6,AAATAAATAAATTAACGTACATAATAACATTAATAT [XGTACX_site8567],8.86 ± 0.47
7,ACATATTATATATGTGTGCACATATATATATATTTA [GTGCAC_site9591],9.7 ± 0.33
8,TTAAAAAAAAGACACACACACATACACATATTTATA [CACACA_site7535],9.94 ± 0.35
9,TATTGTTTTAAAGAGACATGCAATATATATTATTCC [TGCATGCA_site752],8.51 ± 0.42
10,CACGCACGCACATACACACACATACACATATAAATA [CACACA_site6907],9.72 ± 0.45
11,TAGACTCCCAGACACACACACACACCCATATAATAT [CACACA_site593],10.2 ± 0.35
12,AACTTACTTGGACATACACACATATATATATATATA [CACACA_site2978],9.78 ± 0.3
13,AAAAAAAAAAAAGAAACACACATATATATATATATA [CACACA_site140],9.9 ± 0.071
14,TACACCCATGGACACACACACACGCATAAAAAAAAA [CACACA_site4933],9.85 ± 0.58
15,AAAAAAAAAAAAAAAACACACATACATACATACATA [CACACA_site6125],9.26 ± 0.41
16,CAACAAAAGAAACACACACACACAAACACAAAAAAA [CACACA_site3389],9.91 ± 0.16
17,TATATATAATATGAATGTACACAAAAAGGTAATACA [XGTACX_site6202],9.11 ± 0.62
18,AAAAATTATGGACACACACACATATATATATATATT [CACACA_site4717],9.8 ± 0.11
19,ACATATATATAATATATATTTTTCGTGTGGTGTCAC [CACACA_negctrl_site543],8.84 ± 0.42
20,AACACATACAGACACACACACAAAAAAAAAAAAAAA [CACACA_site6322],9.58 ± 0.78
21,AGAAAAAAATAATGTACACACACATATATGTTTATA [CACACA_site7946],9.14 ± 0.36
22,AAAAAAAAAAATACTCGTACATAAACCTATACATTT [XGTACX_site6494],8.83 ± 0.45
23,TTTTTTAAATAATATTGTACAAAAAATGTATAAATA [XGTACX_site3010],8.44 ± 0.42

row,Sequence,gcPBM binding intensity (ln)
1,CATACAGATGGACACACACACACACCCACAGACAAA [CACACA_site4431],9.93 ± 0.36
2,TACACCCACCCACATACACACACATACACATATATA [CACACA_site8503],10.1 ± 0.21
3,ATATTAAACAAACACACACACATATATATATATATA [CACACA_site3383],10.2 ± 0.35
4,GACATATTCCCCCCCACACACACACCCACATACATA [CACACA_site2302],11.1 ± 0.18
5,AAAAAATATTGAAGTACACACATTATGAACTTTTTT [CACACA_site1733],8.78 ± 0.42
6,GTATAATTTTCGTATTCACACAAGAATATACTACAT [CACACA_site4877],8.91 ± 0.45
7,TTTTGAAAGTTTTTGTGTCCACATATATTTATATAT [XGTACX_site6563],8.94 ± 0.44
8,TTTTTTTTTTTGTGGGTGCGTTTATAAAAACAGGAA,8.42 ± 0.33
9,AAAAAGAAATATTTATGTACATAATAATAATATTTT [XGTACX_site4693],8.63 ± 0.44
10,AATTTATAAAAGAAGAGGACACATATAAATATAAAT [XGTACX_site59],8.78 ± 0.52
11,ATAATTTGTGGACACACACACACACCGACATATATA [CACACA_site8718],9.97 ± 0.33
12,AATGTATATAATATTAATATGTAAATATATAATCAA [CACACA_negctrl_site1683],8.72 ± 0.39
13,TATCAAAAAAAAAGTAGTACGATAATAGTTTCCCAA [XGTACX_site1812],8.73 ± 0.4
14,TATAAAATACTGTATCGATGGGGGAGGGCGCAGGGG [TGCATGCA_negctrl_site250],10.4 ± 0.16
15,ACAAAATAAAGACACACACACAAACACAAAAAAATA [CACACA_site7568],10.1 ± 0.38
16,AAAAAATAAAACATATATAATATATAATATATATAT [GTGCAC_negctrl_site447],8.69 ± 0.4
17,TTTAAAACCTTACATACACACAAATATGTAAATATA [CACACA_site6464],8.75 ± 0.42
18,ATTATATATATGTGCACACAAAAGATATATATATAT [CACACA_site5205],9.95 ± 0.26
19,TAAAATGTACAGGACGCACACACATATATATATATA [CACACA_site3673],9.92 ± 0.42
20,CATCCGTTGATATATGCATGCATATTGTTATTACCA [TGCATGCA_site868],9.11 ± 0.36
21,GTATATATGTATGTATGTACGTATATAGTTATGTAT [XGTACX_site6769],8.98 ± 0.3
22,TATATATATATGTGCACACCAATTGTATGTAATATA [CACACA_site3889],9.32 ± 0.2
23,CATAAAATATAAAACACACACACATATATATATATA [CACACA_site223],10.1 ± 0.28

row,Sequence,gcPBM binding intensity (ln)
1,GTACATACATAAAACACACACATATAGATTTATATA [CACACA_site6945],9.47 ± 0.33
2,CACAAACAGACAAACACACACACACGGACATACATA [CACACA_site6350],10.1 ± 0.11
3,AAAAAAAAAAAACACACACACACACTAGTACATACA [CACACA_site4551],10.2 ± 0.3
4,AACATATACACGAACACACACACATATAAATAAATA [CACACA_site6380],9.87 ± 0.23
5,ATGAGTGCACAAATATATATATATATATATATATAT [CACACA_negctrl_site404],10.2 ± 0.26
6,CCATAAAAAGGATACACACACACACGCACATATATA [CACACA_site6550],9.92 ± 0.11
7,TAAATAAATAAAAAAACACACATATATATATATATA [CACACA_site4029],9.6 ± 0.44
8,AAATAACATAATAAGGGTACATTAATTTCGATAATG [XGTACX_site835],8.77 ± 0.4
9,CCAACATGCCCACGCACACACAAAAAAAGCATGCAT [CACACA_site4217],9.51 ± 0.4
10,AATACACGCAAACACACACACACACCCACATATATA [CACACA_site638],10.3 ± 0.14
11,ATACATCAAGGACACACACACACACCCACACCCACA [CACACA_site8013],10.4 ± 0.27
12,ATAAAATCTTAATCAACAAACAAACAAAAAAAAAAT [CACACA_negctrl_site1161],8.77 ± 0.48
13,TAAATAAATAAAAAAACACACATATAAATATAAATA [CACACA_site7815],8.9 ± 0.52
14,TGTTATTCTGCATATACACACAAATAACAATTTAAA [CACACA_site6943],8.67 ± 0.38
15,CATATAAAAGGACACACACACACATATAAATATGTA [CACACA_site6568],9.88 ± 0.3
16,CTTATATGAAGCCTCTTTATTCATAAATAAGAATAA [TGCATGCA_negctrl_site120],8.21 ± 0.38
17,TATATAAATATACACCCACACACATATATATATATA [CACACA_site9247],9.61 ± 0.28
18,TTATTACATAACAATATACACACTATTGATTAAAGA [CACACA_site2933],8.68 ± 0.39
19,ATCAGATATATATATTGTACATTTATATATAAATCA [XGTACX_site1960],8.62 ± 0.46
20,TATAAAAAAATATATATATATATATATATATAAATA [TGCATGCA_negctrl_site22],9.09 ± 0.37
21,AAAATTATTTTTATGTGTACTTATTTATTATTTATA [XGTACX_site6665],8.79 ± 0.46
22,CATTTTTCTATATGTGCATGTAAGATAAGAATAATT [TGCATGCA_site107],8.48 ± 0.3
23,ATACAGAAAAAAAACACACACACATAATATACATAC [CACACA_site1933],9.84 ± 0.16

row,Sequence,gcPBM binding intensity (ln)
1,ATTAAAAAAATTAAAAGTACACATATTTCAATGATA [XGTACX_site5606],8.43 ± 0.41
2,TATATATATATAGACACACACACACCCATATATATA [CACACA_site4117],9.94 ± 0.23
3,CATACATACAAACACACACACATATATATACATACA [CACACA_site852],10.1 ± 0.38
4,AAAAAACACCCATACACACACACACCGATATATATA [CACACA_site5808],10.2 ± 0.24
5,AACAATATATTGATATTATTTTAAGTGATTATATAT [XGTACX_negctrl_site205],8.57 ± 0.33
6,AAATTTGGCAAACACACACACACACCCACAGAGACA [CACACA_site4490],10.2 ± 0.13
7,ATATAAATAACGTGTACACACATATGTATTTATATA [CACACA_site6520],9.12 ± 0.31
8,TGCAGTCTGGAGAAACGTACATAGTATCTGGTAGCT [XGTACX_site4937],8.94 ± 0.57
9,TATATATGTTCAATATGTACATATATATAAGTGTAT [XGTACX_site5157],8.79 ± 0.41
10,AAAAAAAAAAAACACACACACACACCCATATATAAA [CACACA_site1170],9.995 ± 0.064
11,ATTTATATGTAGATGTGTACTTAATTGTAATGTGTT [XGTACX_site6422],8.95 ± 0.45
12,GTAGACTGAAACCACACACACATATATAAATATATT [CACACA_site6433],9.68 ± 0.38
13,TATATATACATATACACACACACACCCATATATATA [CACACA_site2246],10 ± 0.11
14,TACATAAATTAAAACACACACACACTAATAAAAAAA [CACACA_site8712],9.85 ± 0.18
15,AAAAAACACGGACACACACACATATACATACATACA [CACACA_site5470],9.98 ± 0.41
16,AGGATATGCAGACACACACACATATAGATTTATATA [CACACA_site7100],9.56 ± 0.43
17,GTTGCCATCATTTGGCGTACAGTCAAAACCAAATCT [XGTACX_site1398],8.56 ± 0.37
18,TTTGCCCAAAAAGGTACACACCACAATGTACATAAA [CACACA_site4599],8.85 ± 0.49
19,AATATATCAAAAATTGGATAGTTTCTTATAAAAAAT [CACACA_negctrl_site39],8.43 ± 0.46
20,GATCTACATGAAAGGACACACAAATATATATATATA [CACACA_site84],9.62 ± 0.35
21,TACACCCACCAACACACACACACACTAATAAAAAAA [CACACA_site8060],10.1 ± 0.44
22,TATAATAAATCAAATGCACACACACTAATAAAAAAA [CACACA_site7937],9.63 ± 0.35
23,CATACACAGAAACACACACACATATATACATATATA [CACACA_site1094],9.98 ± 0.24
